Among all 69,000 compounds or so, about 8,600 (12%) showed an effect of 50% or more. The sample holds strong results, similar compounds and a random draw of the others, so the mix is not that of the screen.

The values below come from ChEMBL document CHEMBL4513216, “Probing the Open Global Health Chemical Diversity Library for Multistage-Active Starting Points for Next-Generation Antimalarials” (ACS Infect Dis, 2020).

The experiment has as its system Plasmodium berghei. Briefly: Screen against P. berghei liver stage (PbLuc), transformed with Luciferase, at 10uM. In kind it is functional, HepG2. As to conditions: tested at 10 uM.
For `Cc1cnc(CN2CCN(c3ccc4nncn4n3)C(C)C2)cn1` (stereo not drawn), the INHIBITION is on record as 23.7%. For `N#Cc1ccc(C(=O)NCCCNc2ccc(C(F)(F)F)cn2)cc1`, the INHIBITION is given as 42.7%.

For the molecule `Cc1sc(CN)nc1-c1ccccc1`, the INHIBITION was 6.54%. As to `CN(Cc1ccco1)C(=O)c1cccc(N2CCCC2=O)c1`, the INHIBITION stood at -27.9%. In the case of `Cc1nc(NCCN2CCCC2=O)cc(C2CN(C)CCO2)n1` (stereo not drawn), the INHIBITION is given as -17.9%. On to `CC(=O)N1CCCC1c1nccnc1Nc1ncccn1` (stereo not drawn), for which the INHIBITION is on record as -107%. Then `COC(=O)CCn1ccc(=O)c2cc(OC)ccc21`, with -80.3%.

With `COc1ccc2c(ccn2CCC(=O)NCc2ccc(C(=O)O)cc2)c1`, the INHIBITION came to 7.83%.

In the case of `CN(C)C(=O)CCNC(=O)NCc1ccc(Br)cc1Cl`, the INHIBITION is on record as 47.6%.

For the molecule `COc1ccc(CN2CCC(C(N)=O)CC2)cc1SC(F)(F)F`, the INHIBITION is listed as 52.2%. As to `CC1(C(=O)NCc2cc(F)cc(F)c2)CCOCC1`, the INHIBITION came out at 37.5%. The result for `COCC(=O)NC(Cc1cc(N(C)C)nc(C2CC2)n1)c1ccccc1` (stereo not drawn) reads 51.4%; that for `CCNC(=O)N1CCC(c2ccccc2)C1` (stereo not drawn), -31%.

For `NC(=O)c1cn(CC2CC2)c(C2CC2)n1`, the INHIBITION is recorded as -2.03%. Consider `O=C(NCCN1CCOCC1)c1nc2ccccc2c(=O)[nH]1`, for which the INHIBITION was 45.7%. As to `COCCn1ccnc1C1CCCN(C(=O)c2cc(F)cc(F)c2)C1` (stereo not drawn), the INHIBITION was 40.2%. Then `Cc1ccc(NC2CCN(C(=O)c3ccnc(N(C)C)c3)CC2)nn1`, with -115%; and `Cc1cnc(N2CCOC3(CCCN(CC(=O)N(C)C)C3)C2)nc1` (stereo not drawn), with -29.8%; and `Cc1nn(C)c(Cl)c1CNCc1cccnc1N1CCCCC1`, with -13%. For `CN(Cc1cnn(C)c1)C(=O)c1ccc(=O)n(Cc2ccccc2)n1`, the INHIBITION came to 0.164%. The result for `Cc1nc(CN(C)CC(c2cccs2)N2CCOCC2)no1` (stereo not drawn) reads 15.3%; that for `O=C(NCc1ccco1)N1CCCCC1c1nc(-c2ccncc2)no1` (stereo not drawn), -31%; that for `O=C1C[C@@H]2CC[C@H](CN1)N2C(=O)CCc1ccccc1`, 11.2%.

As to `CC(=O)Nc1cc(C(C)(C)C)sc1C#N`, the INHIBITION was -52.4%.

Regarding `Cc1cc(C(=O)N2CCN(S(C)(=O)=O)[C@@H](C)C2)c(F)cc1F`, the INHIBITION is given as -14.2%. The result for `FC(F)(F)c1cccc(-c2c[nH]c(C3CCCN3)n2)c1` (stereo not drawn) reads -14.8%; that for `Cc1cc(NC(=O)NCCC(=O)N2CCCc3ccccc32)no1`, 16.1%; that for `CCN(C)c1ncnc2c1CCN(C(=O)c1ccoc1C)CC2`, -125%. As for `CN(C)Cc1nnc2n1CCN(c1cnccn1)CC2`, the INHIBITION is on record as -4.02%. With `COC1CCCN(Cc2cc(O)c3cc(C)cc(C)c3n2)C1` (stereo not drawn), the INHIBITION came out at 61.2%.

Take `CC(C)[C@@H]1CN(Cc2ccsc2)C[C@H]1NS(=O)(=O)N(C)C`: the INHIBITION stood at 50.1%.

As to `COCCN1CCOCC12CCN(C(=O)c1ccoc1)CC2`, the INHIBITION worked out at 21.8%. In the case of `CN1CCN(C(=O)c2cc3sccc3n2Cc2ccccc2)CC1`, the INHIBITION is listed as 11.7%. Consider `Cc1ccc(OCC2CCCN(C(=O)CN3CCOCC3)C2)cc1` (stereo not drawn), for which the INHIBITION came to 56.5%. In the case of `OC(CN1CCN(CCOCC(F)(F)F)CC1)c1ccccc1` (stereo not drawn), the INHIBITION was found to be 56.9%. Regarding `COc1ccc(CN(CCC#N)CCN2CCOCC2)c(OC)c1`, the INHIBITION was 31.9%. Regarding `N#Cc1cccc(S(=O)(=O)NC(=O)c2csc(-c3ccco3)n2)c1`, the INHIBITION stood at 24.3%.

With `CN(C)C(=O)CC1CC2(CCN(Cc3ccsc3)CC2)c2ccccc21` (stereo not drawn), the INHIBITION came to 64.2%. The result for `COc1cc2c(cc1OC)C(=O)C(Sc1nnnn1C)C2` (stereo not drawn) reads 26.4%. Regarding `CCc1ccc(C(=O)N2CCCC2c2nnc3n2CCCCC3)o1` (stereo not drawn), the INHIBITION came to 57.7%. Take `O=C(NCc1cc2ccccc2[nH]1)C1CCCN(C(=O)N2CCCC2)C1` (stereo not drawn): the INHIBITION is given as 3.87%. Consider `O=C(NCc1ccco1)N(CCCO)C1CCCc2ccccc21` (stereo not drawn), for which the INHIBITION is given as 11.9%. On to `CC(C)CNC(=O)c1nnsc1-c1ccccc1`, for which the INHIBITION was 2.69%. Consider `c1ccc(CN2CCNCC(Cc3cnccn3)C2)cc1` (stereo not drawn), for which the INHIBITION is recorded as -11.4%. For `O=C(CCc1ccsc1)NCc1ccnc(OC2CCOCC2)c1`, the INHIBITION is given as -8.91%. Regarding `CCCS(=O)(=O)N1CCC(NC(=O)c2cc3ccccc3s2)CC1`, the INHIBITION is recorded as 67.1%. Take `CCn1c(=O)[nH]c2cn(-c3cccc(Cl)c3)c(=O)n21`: the INHIBITION was -35.5%. In the case of `Cc1cccc(N(CC(=O)c2ccccc2)C2=NCCCCC2)c1`, the INHIBITION worked out at 51.6%. In the case of `c1cc(CN2CCCn3cnc(COCC4CC4)c3C2)co1`, the INHIBITION is reported as 35.7%. Then `Cc1cccc(OCc2ccc(C(=O)N3N=CCC3(O)C(F)(F)F)o2)c1` (stereo not drawn), with 69.2%; and `O=C(c1ccccn1)N1CCOC2(COCCN(Cc3cc[nH]n3)C2)C1` (stereo not drawn), with -95.7%; and `Cc1cc(F)ccc1-n1cc(O)c(C(=O)NCC[S+](C)[O-])n1` (stereo not drawn), with 36.2%. Take `CCn1ncc2c1CCCC2NCc1ccc2c(c1)CCO2` (stereo not drawn): the INHIBITION was 5.03%.
